Data: PubChem BioAssay
A number with no mark means an inactive call. Calls of active or inactive are those of the source. Rule as the data show it, unless noted: active = inhibition above about 25%; inactive = the rest.

Assays:
[1] = target: Nuclear receptor coactivator 3 (Homo sapiens) (UniProt Q9Y6Q9); assay: SRC3 coactivator transcriptional activity inhibitors, confirmation, cell-based, luminescence, quadruplicate (AID 588792;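 active = mean inhibition over 43.08%, the solvent-only control mean plus 3 SD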;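 also: 0% = DMSO treated cells and 100% = gossypol at 36 µM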); conditions: HEK293 GAL4-SRC3 luciferase reporter, at 3.6 µM, hits give high values
Nuclear receptor coactivator 3 (Homo sapiens), sequence (Q9Y6Q9 whole entry, looked up, the tested form may be a part): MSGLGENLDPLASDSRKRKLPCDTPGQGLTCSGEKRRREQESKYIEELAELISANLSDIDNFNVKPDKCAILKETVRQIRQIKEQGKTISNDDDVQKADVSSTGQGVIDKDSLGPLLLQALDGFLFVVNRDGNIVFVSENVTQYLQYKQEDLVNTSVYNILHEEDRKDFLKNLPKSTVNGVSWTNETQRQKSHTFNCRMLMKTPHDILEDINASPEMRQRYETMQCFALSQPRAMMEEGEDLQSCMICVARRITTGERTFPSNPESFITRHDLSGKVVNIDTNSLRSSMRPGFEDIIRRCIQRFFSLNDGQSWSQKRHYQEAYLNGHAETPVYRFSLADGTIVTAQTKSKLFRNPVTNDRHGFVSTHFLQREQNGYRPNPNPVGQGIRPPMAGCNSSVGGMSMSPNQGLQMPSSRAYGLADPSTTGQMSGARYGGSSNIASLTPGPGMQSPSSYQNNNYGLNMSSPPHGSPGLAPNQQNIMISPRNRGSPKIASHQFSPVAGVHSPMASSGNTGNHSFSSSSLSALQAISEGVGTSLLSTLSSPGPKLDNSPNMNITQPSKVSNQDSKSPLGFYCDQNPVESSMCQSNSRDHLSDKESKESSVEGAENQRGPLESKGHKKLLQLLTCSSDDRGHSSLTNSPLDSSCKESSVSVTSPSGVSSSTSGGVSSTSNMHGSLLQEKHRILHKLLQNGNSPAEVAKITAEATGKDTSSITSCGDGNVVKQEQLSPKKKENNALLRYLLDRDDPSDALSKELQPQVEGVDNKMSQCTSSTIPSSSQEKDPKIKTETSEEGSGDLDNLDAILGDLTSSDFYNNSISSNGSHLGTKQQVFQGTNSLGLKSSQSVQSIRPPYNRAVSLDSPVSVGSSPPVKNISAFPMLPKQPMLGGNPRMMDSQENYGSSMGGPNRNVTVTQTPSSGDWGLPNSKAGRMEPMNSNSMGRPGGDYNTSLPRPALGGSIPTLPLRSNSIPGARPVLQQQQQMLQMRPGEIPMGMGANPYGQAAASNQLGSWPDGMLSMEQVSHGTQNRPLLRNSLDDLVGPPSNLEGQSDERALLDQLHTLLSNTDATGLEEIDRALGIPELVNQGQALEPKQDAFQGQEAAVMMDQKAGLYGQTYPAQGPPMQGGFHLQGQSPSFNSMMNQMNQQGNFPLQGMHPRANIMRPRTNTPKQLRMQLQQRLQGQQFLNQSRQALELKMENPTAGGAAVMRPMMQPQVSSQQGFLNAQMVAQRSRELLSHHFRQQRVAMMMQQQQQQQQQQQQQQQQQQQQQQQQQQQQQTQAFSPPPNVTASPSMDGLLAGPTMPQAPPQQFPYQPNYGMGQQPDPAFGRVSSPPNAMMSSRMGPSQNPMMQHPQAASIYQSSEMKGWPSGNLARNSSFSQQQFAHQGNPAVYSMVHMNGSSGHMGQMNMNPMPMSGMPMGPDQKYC

[2] = tested on: transactivating tegument protein VP16 (Human herpesvirus 1), Gal4-VP16 luciferase reporter; assay: VP16 transactivation inhibitors, counter-screen for SRC3 inhibitor project, cell-based, luminescence, high throughput (AID 588794; in the data active = inhibition above about 30%); conditions: mammalian cells, VP16-driven luciferase reporter luminescence; at 3.6 µM; hits give high values
[3] = target: Nuclear receptor coactivator 1 (Homo sapiens) (UniProt Q15788); assay: SRC1 coactivator transcriptional activity inhibitors, confirmation, cell-based, luminescence, quadruplicate (AID 588820;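 active = mean inhibition above 46.68%, the untreated control wells mean plus 3 SD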;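 also: 0% = DMSO wells and 100% = gossypol 36 µM treated wells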); conditions: HEK293 GAL4-SRC1 luciferase reporter, at 3.6 µM, hits give high values
[4] = VP16 transactivation inhibitors, counter-screen for SRC1 inhibitor project, cell-based, luminescence, high throughput (AID 588824); conditions: cell-based VP16 transactivation luciferase luminescence; at 3.6 µM; hits give high values
[5] = StAR promoter reporter inhibitors, counter-screen for LRH-1 inverse agonist project, cell-based, luminescence, high throughput (AID 651611; in the data active = inhibition above about 28%); conditions: StAR promoter luciferase reporter counterscreen, at 3.6 µM, hits give high values
[6] = target: Nuclear receptor subfamily 5 group A member 2 (Homo sapiens) (UniProt O00482); assay: LRH-1 (NR5A2) inverse agonists, retest, confirmation, cell-based, luminescence (AID 651613; in the data active = inhibition above about 42%;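 also: HEK293T cells co-transfected with LRH-1 and StAR promoter luciferase reporter; 0% = vehicle wells and 100% = parental cells lacking receptor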); conditions: cell-based LRH-1 luciferase reporter, inverse agonism; at 3.6 µM; hits give high values
Nuclear receptor subfamily 5 group A member 2 (Homo sapiens), sequence (O00482 whole entry, looked up): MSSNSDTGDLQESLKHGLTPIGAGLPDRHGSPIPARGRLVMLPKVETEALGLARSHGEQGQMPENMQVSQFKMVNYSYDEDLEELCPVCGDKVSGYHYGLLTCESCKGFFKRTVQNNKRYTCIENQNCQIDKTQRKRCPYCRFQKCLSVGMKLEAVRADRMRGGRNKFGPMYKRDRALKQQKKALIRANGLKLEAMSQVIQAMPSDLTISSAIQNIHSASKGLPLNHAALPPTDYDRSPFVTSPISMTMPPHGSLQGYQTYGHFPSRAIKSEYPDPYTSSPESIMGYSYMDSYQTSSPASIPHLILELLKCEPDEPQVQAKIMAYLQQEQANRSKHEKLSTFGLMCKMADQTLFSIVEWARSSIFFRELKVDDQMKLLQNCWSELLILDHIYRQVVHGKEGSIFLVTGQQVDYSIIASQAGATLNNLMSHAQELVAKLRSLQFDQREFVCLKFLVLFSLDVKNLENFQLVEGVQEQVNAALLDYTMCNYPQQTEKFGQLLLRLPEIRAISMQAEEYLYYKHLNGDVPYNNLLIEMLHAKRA

[7] = target: Steroidogenic factor 1 (Homo sapiens) (UniProt Q13285); assay: SF1 (NR5A1) inverse agonists, counter-screen for LRH-1 inverse agonist project, cell-based, luminescence, high throughput (AID 651614; in the data active = inhibition above about 44%;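 also: cells cotransfected with StAR promoter reporter and SF1 expression vector; 0% = vehicle on cells with receptor and 100% = vehicle on cells lacking receptor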); conditions: cell-based SF1 luciferase reporter, at 3.6 µM, hits give high values
Steroidogenic factor 1 (Homo sapiens), sequence (Q13285 whole entry, looked up, the tested form may be a part): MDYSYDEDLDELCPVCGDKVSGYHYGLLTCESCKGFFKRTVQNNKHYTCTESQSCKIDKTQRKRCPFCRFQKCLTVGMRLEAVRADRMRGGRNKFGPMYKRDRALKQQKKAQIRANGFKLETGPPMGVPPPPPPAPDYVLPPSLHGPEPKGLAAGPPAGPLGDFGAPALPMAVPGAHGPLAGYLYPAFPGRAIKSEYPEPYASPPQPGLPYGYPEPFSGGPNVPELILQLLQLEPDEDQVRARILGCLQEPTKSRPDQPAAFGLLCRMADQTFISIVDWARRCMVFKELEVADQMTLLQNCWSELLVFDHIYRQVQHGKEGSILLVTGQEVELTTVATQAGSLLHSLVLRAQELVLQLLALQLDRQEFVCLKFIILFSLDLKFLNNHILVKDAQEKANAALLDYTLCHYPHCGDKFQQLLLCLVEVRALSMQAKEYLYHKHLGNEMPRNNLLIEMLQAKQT

[8] = VP16 transactivation reporter inhibitors, counter-screen for LRH-1 inverse agonist project, cell-based, luminescence, high throughput (AID 651615; in the data active = inhibition above about 33%); conditions: Gal4-VP16 luciferase reporter cells, at 3.6 µM, hits give high values
[9] = tested on: transactivating tegument protein VP16 (Human herpesvirus 1); assay: VP16 transactivation reporter inhibitors, counter-screen for SRC2 inhibitor project, cell-based, luminescence, single concentration (AID 652007; in the data active = inhibition above about 36%); conditions: cell-based VP16 transactivation luciferase reporter, at 8.9 µM, hits give high values
[10] = target: Nuclear receptor coactivator 2 (Homo sapiens) (UniProt Q15596); assay: SRC2 coactivator transcriptional activity inhibitors, confirmation, cell-based, luminescence, HEK293, triplicate (AID 652008;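 active = mean inhibition above 46.5%, the solvent-only control mean plus 3 SD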;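 also: 0% = DMSO-treated cells and 100% = Gossypol at 36 µM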); conditions: HEK293 GAL4-SRC2 luciferase reporter, at 8.9 µM, hits give high values
Nuclear receptor coactivator 2 (Homo sapiens), sequence (Q15596 whole entry, looked up, the tested form may be a part): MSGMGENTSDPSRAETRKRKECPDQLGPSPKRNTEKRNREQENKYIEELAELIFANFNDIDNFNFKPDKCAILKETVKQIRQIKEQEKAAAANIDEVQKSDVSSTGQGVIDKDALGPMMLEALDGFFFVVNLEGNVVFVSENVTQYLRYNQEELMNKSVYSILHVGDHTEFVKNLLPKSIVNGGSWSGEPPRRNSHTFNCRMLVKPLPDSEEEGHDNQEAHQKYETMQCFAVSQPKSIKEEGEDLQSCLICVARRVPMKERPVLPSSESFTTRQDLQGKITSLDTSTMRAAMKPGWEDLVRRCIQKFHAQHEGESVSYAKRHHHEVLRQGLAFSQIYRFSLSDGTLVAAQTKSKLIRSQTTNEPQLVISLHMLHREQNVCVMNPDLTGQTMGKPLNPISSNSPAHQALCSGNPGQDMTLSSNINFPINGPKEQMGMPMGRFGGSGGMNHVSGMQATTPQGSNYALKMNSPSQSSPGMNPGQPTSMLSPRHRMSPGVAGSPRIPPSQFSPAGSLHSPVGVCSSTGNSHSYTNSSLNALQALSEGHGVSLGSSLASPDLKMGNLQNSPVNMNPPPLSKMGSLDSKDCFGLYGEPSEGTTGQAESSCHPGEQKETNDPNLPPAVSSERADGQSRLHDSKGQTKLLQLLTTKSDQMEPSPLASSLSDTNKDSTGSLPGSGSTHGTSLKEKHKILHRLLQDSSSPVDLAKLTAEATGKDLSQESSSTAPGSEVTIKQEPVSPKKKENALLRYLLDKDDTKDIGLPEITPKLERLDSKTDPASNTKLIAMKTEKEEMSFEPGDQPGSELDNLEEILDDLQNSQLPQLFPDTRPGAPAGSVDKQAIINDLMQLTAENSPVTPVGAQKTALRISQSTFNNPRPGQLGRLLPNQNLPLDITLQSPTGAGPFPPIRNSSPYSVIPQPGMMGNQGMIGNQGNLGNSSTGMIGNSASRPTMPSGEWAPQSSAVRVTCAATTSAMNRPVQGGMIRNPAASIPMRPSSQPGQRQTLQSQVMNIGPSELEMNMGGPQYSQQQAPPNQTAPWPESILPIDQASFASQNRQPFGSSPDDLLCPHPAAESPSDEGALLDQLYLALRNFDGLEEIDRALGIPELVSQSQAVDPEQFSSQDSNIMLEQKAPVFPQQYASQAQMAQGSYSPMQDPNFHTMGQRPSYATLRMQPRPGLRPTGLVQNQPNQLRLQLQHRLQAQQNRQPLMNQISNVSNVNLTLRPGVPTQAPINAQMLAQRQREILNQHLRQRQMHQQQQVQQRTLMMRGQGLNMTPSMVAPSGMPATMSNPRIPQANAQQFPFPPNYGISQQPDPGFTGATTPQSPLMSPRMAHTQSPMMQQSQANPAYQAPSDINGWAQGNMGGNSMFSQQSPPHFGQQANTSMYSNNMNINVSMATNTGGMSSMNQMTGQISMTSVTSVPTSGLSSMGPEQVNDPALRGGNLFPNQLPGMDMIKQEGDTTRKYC

Structure (SMILES) | inhibition [1] | inhibition [2] | inhibition [3] | inhibition [4] | inhibition [5] | inhibition [6] | inhibition [7] | inhibition [8] | inhibition [9] | inhibition [10]
O=C(CCC1CCCC1)Nc1ccc(C(=O)NCc2cccnc2)cc1 | 88.5% (active) | 43.3% (active) | 62.4% (active) | 24.4% | 88% (active) | 98.7% (active) | 94.8% (active) | 66.9% (active) | -5.72% | 48.6% (active)
Nc1ccc(Oc2ccccc2-c2ccccc2)cc1 | 42.6% | 17.6% | 14.7% | 19% | 30.3% (active) | 53.5% (active) | 49.6% (active) | 39.6% (active) | 80.5% (active) | 87.8% (active)
Cc1nc2c(-c3ccccc3)cnn2c(N)c1-c1ccccc1 | 43.4% (active) | 37.4% (active) | 13.1% | 5.33% | -35.4% | -128% | -43.9% | -38.5% | 19.9% | 58.2% (active)
O=C(O)C1CCCCC1C(=O)Nc1ccc2c(c1)OCCO2 (stereo not given) | -6.32% | -0.43% | -18.1% | -13.8% | -0.9% | -1.32% | -1.69% | 0% | -11.1% | 26.9%
CC(C)(C)c1ccc(C(=O)Nc2ccc(CC(=O)O)cc2)o1 | 54.1% (active) | 40% (active) | 37.9% | 42% (active) | 45.1% (active) | 52.5% (active) | 46.9% (active) | 37.7% (active) | 70.2% (active) | 92.1% (active)
COC1=CC(=O)c2nc(Cl)ccc2C1=O | 67.8% (active) | 55.1% (active) | -9.24% | 60.7% (active) | 56.2% (active) | 65.1% (active) | 70% (active) | 72.2% (active) | 24.5% | 89.5% (active)
COc1ccccc1C(=O)N(CCC1CCCN1C)c1nc2ccccc2s1 (stereo not given) | 38.7% | 14.6% | -24.3% | -21.5% | -41.5% | -79.1% | -54.7% | -44.3% | 11.8% | 53.8% (active)
O=C(N/N=C/c1ccc(O)cc1O)c1ccc(CN2C(=O)c3cccc4cccc2c34)cc1 | 67.2% (active) | 77.8% (active) | 78.5% (active) | 76.2% (active) | 84.8% (active) | 101% (active) | 89.2% (active) | 82.6% (active) | -14.6% | 18.8%
O=C(N/N=C/c1c(O)ccc2ccccc12)c1cccnc1 | 71.2% (active) | 81.2% (active) | 73.1% (active) | 80% (active) | 88.5% (active) | 102% (active) | 89.4% (active) | 86.1% (active) | 5.29% | 20.7%
CC(C)(C)C(=O)/C(=C/c1ccncc1)n1cncn1 | 69.2% (active) | 55.3% (active) | 59.9% (active) | 48% (active) | 35.2% (active) | 42.6% (active) | 46.5% (active) | 69.2% (active) | 39.9% (active) | 63.3% (active)
CCCNC1=C(N(C(C)=O)c2cccc(F)c2)C(=O)c2ccccc2C1=O | 49.9% (active) | 65.3% (active) | 58.6% (active) | 67.2% (active) | 68.9% (active) | 68.8% (active) | 88% (active) | 69.2% (active) | 24.1% | 34.3%
Cc1nn(-c2ccccc2Cl)c(Cl)c1/C=N/Nc1nc2ccccc2s1 | 64.1% (active) | 73.5% (active) | 48.1% (active) | 57.4% (active) | 82.7% (active) | 21.8% | 73.5% (active) | 58.5% (active) | 82.7% (active) | 91.7% (active)
CC(C)Nc1ncnc2ccc(Br)cc12 | 74.3% (active) | 72.7% (active) | 65.3% (active) | 58.9% (active) | 17.8% | 61.1% (active) | 58.4% (active) | 71% (active) | 20.2% | 65.7% (active)
CC1CC(C)C(=O)C(C(CC2CC(=O)NC(=O)C2)OC(=O)CC(=O)c2ccccc2)C1 (stereo not given) | 93.1% (active) | 88.9% (active) | 81.3% (active) | 87.8% (active) | 91.6% (active) | 108% (active) | 96.9% (active) | 91.7% (active) | 37.2% (active) | 52.5% (active)
Cc1cccc(-n2ncc3c(N(C)C4CCCCC4)ncnc32)c1 | 72.9% (active) | 64.4% (active) | 28.5% | 46.4% (active) | 60.6% (active) | 11.5% | 52.7% (active) | 29% | 52.5% (active) | 83% (active)
O=C(CSCC(=O)Nc1ccccc1)N/N=C/c1c(O)ccc2ccccc12 | 49.3% (active) | 30.7% (active) | 45.4% | 33.4% (active) | 86% (active) | 102% (active) | 91.5% (active) | 82.9% (active) | -14.6% | 21.6%
